Measurements reported in the supplement of paper PMC10849652.
The full data set covers some 7,900 targets. This sample favours those with a hit. About 0.6% of all pairs of compound and target were hits.

Compound: CCN(CC)Cc1ccc2cc(COC(=O)Nc3ccc(C(=O)NO)cc3)ccc2c1 [givinostat]
Assay: log2 fold change, soluble protein after heating vs DMSO (PISA); higher = thermal stabilisation; K562 cells, 10 uM, 30 min; active = over 0.2 and 3.5 SD of the protein, either way, in both replicates (recomputed)
Method in brief: (§1)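 Aliquots of K562 cells (2×10^6 cells/mL) treated with 10 μM compound for 30 min were heated for 3 min over 48°C-58°C. After pooling and extraction in PBS with 0.5% NP-40 at 4°C, soluble protein from a 21,000xg, 90 min spin was quantified by TMTpro 16plex LC-MS/MS with channel sums equalised. Thermal stability is expressed against control samples, from duplicates, as a log2 fold change.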

Chain of UniProt Q86X95 (Q86X95 whole entry, looked up): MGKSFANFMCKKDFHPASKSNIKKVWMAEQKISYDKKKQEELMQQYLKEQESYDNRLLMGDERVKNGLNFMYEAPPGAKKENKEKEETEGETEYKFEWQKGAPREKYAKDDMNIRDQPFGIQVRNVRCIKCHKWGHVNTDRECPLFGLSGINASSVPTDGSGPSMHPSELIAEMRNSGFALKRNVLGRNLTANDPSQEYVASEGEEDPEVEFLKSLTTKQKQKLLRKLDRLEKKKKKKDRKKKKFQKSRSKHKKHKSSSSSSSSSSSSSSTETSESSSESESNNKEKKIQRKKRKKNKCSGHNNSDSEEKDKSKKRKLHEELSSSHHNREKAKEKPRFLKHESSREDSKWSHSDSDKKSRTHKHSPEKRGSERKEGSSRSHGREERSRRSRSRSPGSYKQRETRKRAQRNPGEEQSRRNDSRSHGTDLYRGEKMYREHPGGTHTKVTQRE
Chain of UniProt P49336 (P49336 whole entry, looked up): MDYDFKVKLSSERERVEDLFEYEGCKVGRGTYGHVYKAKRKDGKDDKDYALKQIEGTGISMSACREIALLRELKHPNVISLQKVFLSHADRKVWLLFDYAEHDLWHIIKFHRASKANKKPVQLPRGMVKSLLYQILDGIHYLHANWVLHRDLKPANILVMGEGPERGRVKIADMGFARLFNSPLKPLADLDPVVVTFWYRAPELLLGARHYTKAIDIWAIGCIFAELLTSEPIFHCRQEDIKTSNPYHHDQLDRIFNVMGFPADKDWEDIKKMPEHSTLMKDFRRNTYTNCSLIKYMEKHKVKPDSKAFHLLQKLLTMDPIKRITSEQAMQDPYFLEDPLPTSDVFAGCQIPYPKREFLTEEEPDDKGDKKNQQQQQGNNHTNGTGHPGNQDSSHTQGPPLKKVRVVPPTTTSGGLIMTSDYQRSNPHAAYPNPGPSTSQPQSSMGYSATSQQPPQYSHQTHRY
Chain of UniProt Q96MX0 (Q96MX0 whole entry, looked up): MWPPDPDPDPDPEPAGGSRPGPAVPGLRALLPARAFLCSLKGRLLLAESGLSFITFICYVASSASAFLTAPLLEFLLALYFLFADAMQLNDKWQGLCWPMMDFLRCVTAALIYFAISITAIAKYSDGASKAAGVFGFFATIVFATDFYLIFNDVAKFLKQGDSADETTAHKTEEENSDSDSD
Chain of UniProt Q9BSQ5 (Q9BSQ5 whole entry, looked up): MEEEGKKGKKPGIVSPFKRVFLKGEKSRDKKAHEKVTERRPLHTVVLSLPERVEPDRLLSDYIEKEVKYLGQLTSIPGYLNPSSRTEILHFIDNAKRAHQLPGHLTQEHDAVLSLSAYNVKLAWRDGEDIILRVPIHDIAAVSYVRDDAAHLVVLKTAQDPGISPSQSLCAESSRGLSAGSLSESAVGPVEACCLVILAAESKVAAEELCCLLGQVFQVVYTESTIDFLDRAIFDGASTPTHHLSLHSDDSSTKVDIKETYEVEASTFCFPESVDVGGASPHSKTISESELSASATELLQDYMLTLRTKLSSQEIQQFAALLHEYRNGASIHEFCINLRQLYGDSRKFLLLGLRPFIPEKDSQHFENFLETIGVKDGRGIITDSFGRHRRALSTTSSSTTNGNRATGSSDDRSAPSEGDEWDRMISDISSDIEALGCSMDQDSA
Chain of UniProt Q92828 (Q92828 whole entry, looked up): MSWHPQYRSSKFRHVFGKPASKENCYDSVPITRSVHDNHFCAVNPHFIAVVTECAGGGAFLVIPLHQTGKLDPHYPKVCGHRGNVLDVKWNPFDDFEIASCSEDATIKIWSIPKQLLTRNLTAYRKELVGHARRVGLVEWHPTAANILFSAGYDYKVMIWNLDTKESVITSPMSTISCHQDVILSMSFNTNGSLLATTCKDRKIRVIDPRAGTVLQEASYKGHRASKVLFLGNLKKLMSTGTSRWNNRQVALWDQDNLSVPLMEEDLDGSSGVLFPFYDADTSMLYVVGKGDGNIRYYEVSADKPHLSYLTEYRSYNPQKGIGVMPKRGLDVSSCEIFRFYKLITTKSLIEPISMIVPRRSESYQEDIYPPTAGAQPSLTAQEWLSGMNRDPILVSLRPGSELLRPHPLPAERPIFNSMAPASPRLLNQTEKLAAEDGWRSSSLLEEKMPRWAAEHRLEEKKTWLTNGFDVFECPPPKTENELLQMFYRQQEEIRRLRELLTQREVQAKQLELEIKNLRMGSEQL
Chain of UniProt Q9UBY8 (Q9UBY8 whole entry, looked up): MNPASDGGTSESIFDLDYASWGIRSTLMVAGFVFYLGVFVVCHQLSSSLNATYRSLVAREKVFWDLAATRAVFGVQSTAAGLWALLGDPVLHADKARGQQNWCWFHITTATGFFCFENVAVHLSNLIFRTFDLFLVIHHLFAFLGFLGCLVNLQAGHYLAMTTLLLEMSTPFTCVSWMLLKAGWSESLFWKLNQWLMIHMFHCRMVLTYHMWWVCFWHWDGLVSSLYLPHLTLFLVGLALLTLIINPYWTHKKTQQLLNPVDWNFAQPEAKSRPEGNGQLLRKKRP
Chain of UniProt Q9H9S4 (Q9H9S4 whole entry, looked up): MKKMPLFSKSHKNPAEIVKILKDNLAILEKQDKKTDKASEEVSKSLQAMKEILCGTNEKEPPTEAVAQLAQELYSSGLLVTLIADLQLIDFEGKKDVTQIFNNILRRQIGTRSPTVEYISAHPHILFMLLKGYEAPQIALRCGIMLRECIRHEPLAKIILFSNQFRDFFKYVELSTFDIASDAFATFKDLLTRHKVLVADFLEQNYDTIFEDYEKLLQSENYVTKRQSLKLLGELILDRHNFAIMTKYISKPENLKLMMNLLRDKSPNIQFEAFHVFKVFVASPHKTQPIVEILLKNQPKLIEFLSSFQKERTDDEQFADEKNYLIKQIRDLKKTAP
Chain of UniProt P24311 (P24311 whole entry, looked up): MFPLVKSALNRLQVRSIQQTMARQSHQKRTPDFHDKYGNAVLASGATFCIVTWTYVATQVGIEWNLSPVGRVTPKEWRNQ
Chain of UniProt Q00537 (Q00537 whole entry, looked up): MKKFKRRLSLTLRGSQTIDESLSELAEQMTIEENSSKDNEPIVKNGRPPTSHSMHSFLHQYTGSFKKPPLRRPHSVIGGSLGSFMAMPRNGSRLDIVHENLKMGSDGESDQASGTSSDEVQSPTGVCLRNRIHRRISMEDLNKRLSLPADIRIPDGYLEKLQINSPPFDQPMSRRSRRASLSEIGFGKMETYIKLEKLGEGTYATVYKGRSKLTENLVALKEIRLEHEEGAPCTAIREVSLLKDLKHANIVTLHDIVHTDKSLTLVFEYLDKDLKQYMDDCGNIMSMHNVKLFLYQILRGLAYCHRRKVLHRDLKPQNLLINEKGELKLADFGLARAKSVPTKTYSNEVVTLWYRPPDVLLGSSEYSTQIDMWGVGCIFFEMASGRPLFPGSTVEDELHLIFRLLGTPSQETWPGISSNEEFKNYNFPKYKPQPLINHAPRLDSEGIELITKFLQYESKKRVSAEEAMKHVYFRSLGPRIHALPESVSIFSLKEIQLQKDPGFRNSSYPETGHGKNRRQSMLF
Chain of UniProt Q7Z4R8 (Q7Z4R8 whole entry, looked up): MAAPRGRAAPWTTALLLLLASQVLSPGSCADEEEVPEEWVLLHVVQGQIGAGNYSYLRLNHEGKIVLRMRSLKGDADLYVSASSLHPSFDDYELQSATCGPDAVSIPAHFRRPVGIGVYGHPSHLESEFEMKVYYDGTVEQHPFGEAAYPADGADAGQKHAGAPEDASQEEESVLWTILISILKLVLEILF
Chain of UniProt Q13111 (Q13111 whole entry, looked up): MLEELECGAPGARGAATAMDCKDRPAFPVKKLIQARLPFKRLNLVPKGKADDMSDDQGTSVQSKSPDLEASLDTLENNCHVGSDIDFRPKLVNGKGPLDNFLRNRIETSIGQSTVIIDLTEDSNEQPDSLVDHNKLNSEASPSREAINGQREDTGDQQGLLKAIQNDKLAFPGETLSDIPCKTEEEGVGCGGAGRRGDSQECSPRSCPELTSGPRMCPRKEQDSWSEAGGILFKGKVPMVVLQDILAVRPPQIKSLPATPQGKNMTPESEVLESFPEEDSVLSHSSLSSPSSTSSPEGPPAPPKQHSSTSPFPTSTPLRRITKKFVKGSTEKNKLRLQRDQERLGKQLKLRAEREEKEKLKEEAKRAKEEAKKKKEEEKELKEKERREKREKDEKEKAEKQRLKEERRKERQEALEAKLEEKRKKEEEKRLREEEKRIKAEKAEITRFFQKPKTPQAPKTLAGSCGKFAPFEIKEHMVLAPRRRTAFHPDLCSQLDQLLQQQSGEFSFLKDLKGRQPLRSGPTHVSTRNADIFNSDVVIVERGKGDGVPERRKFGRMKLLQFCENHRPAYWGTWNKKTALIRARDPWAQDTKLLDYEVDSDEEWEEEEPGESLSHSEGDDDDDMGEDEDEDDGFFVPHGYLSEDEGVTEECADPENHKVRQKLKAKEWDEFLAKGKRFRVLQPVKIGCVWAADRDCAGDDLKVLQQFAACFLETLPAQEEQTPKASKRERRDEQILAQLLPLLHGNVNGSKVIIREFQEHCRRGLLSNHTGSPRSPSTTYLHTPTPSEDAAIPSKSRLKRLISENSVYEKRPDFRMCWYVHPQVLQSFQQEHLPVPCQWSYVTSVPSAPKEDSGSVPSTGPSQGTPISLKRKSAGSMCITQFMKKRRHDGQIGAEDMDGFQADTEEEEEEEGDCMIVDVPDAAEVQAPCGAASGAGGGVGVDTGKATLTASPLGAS
Chain of UniProt Q9P0B6 (Q9P0B6 whole entry, looked up): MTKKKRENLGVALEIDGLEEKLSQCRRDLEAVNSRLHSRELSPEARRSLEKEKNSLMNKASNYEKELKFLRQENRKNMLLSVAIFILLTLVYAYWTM
Chain of UniProt Q96G28 (Q96G28 whole entry, looked up): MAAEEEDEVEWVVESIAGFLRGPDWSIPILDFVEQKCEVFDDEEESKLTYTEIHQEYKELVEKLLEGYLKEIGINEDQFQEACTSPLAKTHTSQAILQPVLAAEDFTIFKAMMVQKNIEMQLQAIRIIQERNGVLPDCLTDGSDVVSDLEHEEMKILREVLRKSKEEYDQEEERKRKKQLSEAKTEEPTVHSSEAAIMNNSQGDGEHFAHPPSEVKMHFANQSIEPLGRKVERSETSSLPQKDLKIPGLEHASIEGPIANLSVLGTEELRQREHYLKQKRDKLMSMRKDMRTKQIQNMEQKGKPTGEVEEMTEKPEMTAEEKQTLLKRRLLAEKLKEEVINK

log2 fold change, inactive:
CFAP36 isoform 2 (UniProt Q96G28) -0.003
CENPE (UniProt Q02224) 0.285
C22orf39 (UniProt Q6P5X5) 0.044
COX7B (UniProt P24311) -0.013
CCM2 isoform 2 (UniProt Q9BSQ5) -0.003
CRTC1 isoform 2 (UniProt Q6UUV9) 0.158
CDK5 (UniProt Q00535) 0.003
C15orf41 (UniProt Q9Y2V0) -0.012
CCDC167 (UniProt Q9P0B6) 0.048
C6orf120 (UniProt Q7Z4R8) -0.011
C9orf72 (UniProt Q96LT7) -0.022
C19orf54 (UniProt Q5BKX5) 0.044
CDK19 (UniProt Q9BWU1) -0.133
COG2 (UniProt Q14746) 0.048
CCNC (UniProt P24863) 0.011
CCNDBP1 (UniProt O95273) -0.046
CIR1 (UniProt Q86X95) -0.015
CDK8 (UniProt P49336) 0.02
COX17 (UniProt Q14061) 0.029
CHAF1A (UniProt Q13111) 0.149
CRYM-AS1 (UniProt A6NIL9) 0.189
CORO2A (UniProt Q92828) 0.002
CSNK1D (UniProt P48730) -0.254
CDCA2 (UniProt Q69YH5) 0.382
CMTM3 (UniProt Q96MX0) -0.016
CDK17 isoform 2 (UniProt Q00537) 0.003
CDKN1B (UniProt P46527) 0.051
CAB39L (UniProt Q9H9S4) -0.025
CHST10 (UniProt O43529) 0.069
CLN8 (UniProt Q9UBY8) -0.086

Compound: CCN(CCCOc1ccc2c(Nc3cc(CC(=O)Nc4cccc(F)c4)[nH]n3)ncnc2c1)CCOP(=O)(O)O [barasertib]
Assay: as above
Method in brief: as §1

log2 fold change, inactive:
CFAP36 isoform 2 (UniProt Q96G28) 0.03
CENPE (UniProt Q02224) -0.1
C22orf39 (UniProt Q6P5X5) -0.042
CASP10 isoform 4 (UniProt Q92851) 0.121
COPS3 isoform 2 (UniProt Q9UNS2) 0.065
COX7B (UniProt P24311) -0.025
CCM2 isoform 2 (UniProt Q9BSQ5) -0.061
CRTC1 isoform 2 (UniProt Q6UUV9) 0.015
CCDC167 (UniProt Q9P0B6) -0.003
C6orf120 (UniProt Q7Z4R8) 0.017
C9orf72 (UniProt Q96LT7) 0.042
CRTC3 (UniProt Q6UUV7) 0.035
CCNC (UniProt P24863) -0.024
CCNDBP1 (UniProt O95273) 0.088
CIR1 (UniProt Q86X95) -0.105
CDK8 (UniProt P49336) -0.343
CHAF1A (UniProt Q13111) 0.107
CRYM-AS1 (UniProt A6NIL9) -0.036
CORO2A (UniProt Q92828) 0.065
CSNK1D (UniProt P48730) -0.032
CMTM3 (UniProt Q96MX0) 0.098
CDK17 isoform 2 (UniProt Q00537) 0.055
CDKN1B (UniProt P46527) -0.063
CAB39L (UniProt Q9H9S4) 0.043
CHST10 (UniProt O43529) -0.025
CLN8 (UniProt Q9UBY8) 0.051

Compound: CC[C@@H]1C(=O)N(C)c2cnc(Nc3ccc(C(=O)NC4CCN(C)CC4)cc3OC)nc2N1C1CCCC1
Assay: as above
Method in brief: as §1

log2 fold change, inactive:
CFAP36 isoform 2 (UniProt Q96G28) -0.159
CHPT1 (UniProt Q8WUD6) -0.324
CASP10 isoform 4 (UniProt Q92851) -0.091
COPS3 isoform 2 (UniProt Q9UNS2) 0.079
COX7B (UniProt P24311) -0.011
CCM2 isoform 2 (UniProt Q9BSQ5) -0.207
CCNT2 (UniProt O60583) 0.035
CDK5 (UniProt Q00535) -0.087
C15orf41 (UniProt Q9Y2V0) -0.04
CCDC167 (UniProt Q9P0B6) 0.069
C6orf120 (UniProt Q7Z4R8) 0.066
C19orf54 (UniProt Q5BKX5) 0.054
CDK19 (UniProt Q9BWU1) 0.016
CASP9 (UniProt P55211) -0.083
COG2 (UniProt Q14746) -0.173
CCNDBP1 (UniProt O95273) 0.088
CIR1 (UniProt Q86X95) 0
CDK8 (UniProt P49336) 0.096
CHAF1A (UniProt Q13111) 0.025
CRYM-AS1 (UniProt A6NIL9) -0.04
CORO2A (UniProt Q92828) 0.164
CDCA2 (UniProt Q69YH5) 0.193
CMTM3 (UniProt Q96MX0) 0.066
CDK17 isoform 2 (UniProt Q00537) -0.153
CAB39L (UniProt Q9H9S4) -0.134
CLN8 (UniProt Q9UBY8) 0.069
